High-throughput results from PubChem.
ERK EGF block – qHTS Assay for Inhibitors of the ERK Signaling Pathway using a Homogeneous Screening Assay; Stimulation with EGF | Potency, µM (highest dose often 11.5 µM), usual class: inhibitors | HEK293-V1b, EGF-stimulated phospho-ERK AlphaScreen | actives 0.41% (n = 130,000); further: nearly all actives have a fitted effect of over 55% in size
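EGF-stimulated (25 nM, 5 min) phospho-ERK in HEK293 cells stably expressing V1b, cells pretreated 30 min with compound at 37C. Homogeneous AlphaScreen read on lysates.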
NPSR antag – qHTS Assay for Antagonists of the Neuropeptide S Receptor: cAMP Signal Transduction | Q6W5P4 | CHO-NPSR cells, cAMP TR-FRET, antagonist mode | Potency, µM (series often up to 38.3 µM), hits mostly inhibitors | actives 1% (n = 220,000) | AID 1461, 2008; further: nearly all actives have a fitted effect of over 50% in size
Target sequence (Q6W5P4 whole entry, looked up): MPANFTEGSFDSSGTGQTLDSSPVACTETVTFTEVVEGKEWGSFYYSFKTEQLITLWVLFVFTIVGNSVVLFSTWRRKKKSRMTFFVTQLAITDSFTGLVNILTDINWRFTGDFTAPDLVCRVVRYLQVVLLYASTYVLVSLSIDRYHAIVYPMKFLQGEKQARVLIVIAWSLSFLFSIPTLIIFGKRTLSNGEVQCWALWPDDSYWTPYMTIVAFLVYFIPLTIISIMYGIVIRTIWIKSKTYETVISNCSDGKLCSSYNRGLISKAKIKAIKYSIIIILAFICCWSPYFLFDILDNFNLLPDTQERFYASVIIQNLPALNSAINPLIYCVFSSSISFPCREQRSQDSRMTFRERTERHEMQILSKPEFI
Numbers stand for hits; – = inactive; ? = inconclusive; · = not tested or not shown; [ ] = another dose, or the depositor's remark. This excerpt belongs to a sample that is enriched for hits. The call rests on the fitted dose curve; in most records, active means well fitted curve in the direction sought with a large enough effect; inconclusive means small, poorly fitted or top-dose-only effect, or another doubt; inactive means no such curve, though single readings can be large; an effect the other way counts as inactive or inconclusive.

SMILES	ERK EGF block	NPSR antag
CCOC(=O)CC1=NN(c2ccccc2)C(=O)C1	–	–
NC1=NC[C@@H](Cc2ccc(O)cc2)N1CCCCC1CCCCC1	–	5µM
CC(C)(C)OC(=O)COc1cc(O)c2c(=O)cc(-c3ccccc3)oc2c1	·	–
CC(C)(C)OC(=O)COc1cc(OCC(=O)OC(C)(C)C)c2c(=O)cc(-c3ccccc3)oc2c1	–	6.3µM
CCN1CCN(c2ncnc3c2cnn3-c2ccccc2)CC1	·	–
CC1=CC(=O)c2ccccc2C1=O	–	–
O=C(NNc1c2ccccc2nc2ccccc12)C(O)c1ccccc1 (configuration not stated)	–	10µM
COc1cc(SC#N)ccc1N=Cc1c(C)[nH]n(-c2ccc(C)c(C)c2)c1=O	–	5µM
COc1ccc(NC(=O)N2CC[C@@]3(CCCN(C(C)=O)C3)C2)cc1	–	·
O=C(OCc1cnc(Cl)s1)c1ccccc1Cl	·	–
CC1=NN(c2ccccc2)C(=O)/C1=C\C=C\c1ccccc1	25.1µM	–
CC(=O)N=c1sc2ccccc2n1C	·	–
Cc1ccc(Cn2ncc(Cl)c(Cl)c2=O)cc1	–	–
COc1ncc2nc(CCc3ccccc3)c(=O)n(C3CC3)c2n1	–	·
COc1ccc2c(c1-c1c3c(cc(Br)c1OC)CCCC3)CCCC2	–	·
O=C1C=C(Nc2ccccc2)c2ccccc2C1=O	–	10µM
CCCC(=O)Nc1c2c(nc3ccccc13)N(c1ccccc1)CC2	–	–
Cc1ccccc1NC(=O)C(=Cc1ccc(C(=O)O)cc1)C(=O)Nc1ccccc1C	–	3.98µM
O=c1ccc2[n+]([O-])c3ccc(O)cc3oc-2c1	15.8µM	?
O=C1C(Cl)=C(N2CCC(C(=O)O)CC2)C(=O)c2ccccc21	–	–[7.67 µM]
O=C(Nc1ccc(N2CCN(c3ccc(C(F)(F)F)cn3)CC2)nc1)c1cccs1	–	–
O=C(Nc1cccc(F)c1)N1CCC2(CC1)CCN(C(=O)c1ccco1)CC2	–	·
O=C1c2cccc3c([N+](=O)[O-])ccc(c23)C(=O)N1c1nccs1	·	10µM
Nc1c(O)ccc2c1C(=O)c1ccccc1C2=O	28µM	10µM
CCCC(=NCCc1c(C)[nH]c2ccccc12)C1=C(O)CC(c2ccccc2)CC1=O (configuration not stated)	–	–
SMILES	ERK EGF block	NPSR antag
Cc1cc2ccccn2c1C(=O)Nc1ccccc1	–	–
C=CCC(C)(O)CCc1ccccc1 (configuration not stated)	–	·
CC1=NNC(=O)/C1=C\c1cn(-c2ccccc2)nc1-c1ccc(F)cc1	?	–
Cc1ccc(/C=C(\C#N)C(=O)NC(C)C)o1	–	–
CCN(CC)S(=O)(=O)c1cccc(C(=O)c2c(C)cc3ccccn23)c1	–	–
Oc1cccc(/C=N/c2c(-c3ccco3)nc3ccccn23)c1	·	10µM
O=C(c1ccncc1)N1CCC2(CC1)CN(c1ccccc1)C2	–	·
COc1cc(O)c(C(CCN2CCN(c3ccccc3)CC2)c2ccc3c(c2)OCO3)c(OC)c1 (configuration not stated)	?	–
Cc1ccc(S(=O)(=O)Nc2ccc(O)c(Sc3ncn[nH]3)c2)cc1	–	–
COC(=O)c1nnc(SC)nc1C(=O)OC	–	·
CCOC(=O)c1cnc(-n2nc(C)cc2C)nc1Nc1ccc(C)cc1	·	1.3µM
CCN(CC)c1ccc2c(c1)oc(=O)c1c(Cl)cc(=O)oc12	·	3.98µM
COC(C)(C)CCCC(C)C/C=C/C(C)=C/C(=O)O (configuration not stated)	–	·
C[C@H](N=C(NC#N)Nc1ccncc1)C(C)(C)C	–	·
CCC(=O)N1CCN(c2ccc(NC(=O)c3ccc([N+](=O)[O-])o3)cc2Cl)CC1	–	5.01µM
COc1cccc2c1C(=O)c1c(O)c3c(c(O)c1C2=O)C[C@](O)(C(C)=O)C[C@H]3O[C@@H]1C[C@H](N)[C@H](O)[C@H](C)O1	–	·
COC(=O)NC(CCc1ccccc1)C(C(=O)OC)C(=O)OC (configuration not stated)	–	·
NC(=O)C1CCN(C2=C(Cl)C(=O)c3ccccc3C2=O)CC1	·	10µM
Cc1cccc(/C=C(\c2nc3ccccc3[nH]2)S(=O)(=O)c2ccccc2)c1	–	7.9µM
N[C@@H](Cc1cc(-c2ccc(Cl)cc2Cl)cc(CP(=O)(O)O)c1O)C(=O)O	–	·
c1ccc(-c2nc3ccccc3s2)nc1	–	–
CNc1sc(C(=O)c2ccccc2F)c(N)c1-c1nc2ccccc2s1	·	3.98µM
COC(=O)CSc1nc2ccc(C)cc2cc1C#N	–	–
C[C@@](N)(Cc1ccc(O)c(O)c1)C(=O)O	–	·
O=C1CCC=C1C(O)CCc1ccccc1 (configuration not stated)	–	·
SMILES	ERK EGF block	NPSR antag
CCCCn1c(NCc2ccccc2O)nc2ccccc21	·	–
COC(=O)N1[C@H]2CC[C@@]3(C)CC(=O)C[C@]1(C)C3c1ccccc12	–	·
Cc1ccc(NC2=C/C(=N/S(=O)(=O)c3cccs3)c3ccccc3C2=O)cc1	?	10µM
COc1cc(S(=O)(=O)Nc2ccccc2)ccc1N=Cc1c(C)[nH]n(-c2ccc(C)cc2)c1=O	–	–
O=C(OCn1ncc(Br)c(Br)c1=O)c1ccc(F)cc1	·	2.51µM
CCCn1c(C)nc2c(NCCCCN(C)C)nc(C)nc21	–	·
COc1cc(/C=N/N=C(N)N)ccc1OCc1ccc(Cl)cc1	–	–
Cc1ccc(NC(=S)c2nc3ccccc3[nH]2)c(C)c1	–	–
Nc1ccc(N=Nc2ccccc2)c2ccccc12	17.8µM	–[7.67 µM]
CCN(CC)S(=O)(=O)c1cccc(NC(=O)c2cncc(Br)c2)c1	–	–
O=C(c1ccccc1F)N1CCN(c2ccc([N+](=O)[O-])cc2-n2cccc2)CC1	–	–
O=C(Nc1ccc(OCC(F)(F)C(F)F)cc1)c1ccncc1	–	–
CCN(CC)c1ccc2c(C)c(-c3ccc(N)cc3)c(=O)oc2c1	·	–
O=c1cc(O)c2ccc(O)cc2o1	–	–
O=C1C=CC2=C3c4cc(O)c(O)cc4C[C@@]3(O)COC2=C1	–	·
COC(=O)c1ccccc1NC1=C/C(=N\S(=O)(=O)c2cccs2)c2ccccc2C1=O	·	–
CCN(CC)CCn1c(-c2ccccc2)nc2c(NCCO)nc(C)nc21	–	·
OC(CN1CCNCC1)Cn1c2ccc(Br)cc2c2cc(Br)ccc21 (configuration not stated)	28µM	·
Cc1c2ccccc2c(CSC(=N)N)c2ccccc12	–	·
Cc1ccc(S(=O)(=O)/N=C2/C=C(Sc3ncn[nH]3)C(=O)c3ccccc32)cc1	?	10µM
CCSc1nc2ccccc2n1C(=O)/C=C/c1ccc(OC)c(OC)c1	–	–
O=C(Nc1ccc(F)cc1)Nc1ccc(N2CCCC2)c(S(=O)(=O)Nc2ccccc2Cl)c1	–	10µM
O=C(NNc1c2ccccc2nc2ccccc12)c1ccc(O)cc1	?	–
